Reference: PubChem BioAssay (NCATS)
Inconclusive results are not listed. The source made the active and inactive calls. Unless noted, calls follow the shape of the dose curve; as a rule, active = well fitted curve in either direction with a large enough effect (not every such curve was filed as active); inconclusive = small, poorly fitted or top-dose-only effect, or another doubt; inactive = flat fitted curve, though single readings scatter.

How the values were obtained:
[1] = NFAT Signaling Pathway (AID 444); details: Jurkat NFAT-bla M1, carbachol, beta-lactamase ratio, 5 h; at 17.2 µM (top of the series) unless noted;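 also: carbachol stimulus at about its EC50 of 1 µM final; % is scaled to controls: 0 for no effect and ±100 for the full control effect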
Procedure, shortened: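 Jurkat cells with NFAT-driven β-lactamase reporter and co-expressed M1 receptor, stimulated with carbachol (final 1 uM, ~EC50), compound titration, 5 h at 37 °C. CCF4 loaded 1 h at RT; 460/530 nm ratio gave %activity and AC50.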

[2] = Stat Signaling Pathway (AID 446); details: ME-180 SIE beta-lactamase reporter, IL-6 stimulated, 5 h; at 17.2 µM (top of the series) unless noted;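 also: ME-180 cervical cancer cells given 40 pM IL-6 alongside compound; SIE-controlled beta-lactamase reporter measured as 460/530 nm FRET emission ratio; % is scaled to controls: 0 for no effect and ±100 for the full control effect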
Procedure, shortened: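 FRET read-out (405 nm excitation, 460/530 nm emission) of a beta-lactamase reporter under a STAT-inducible element in ME-180 cervical carcinoma cells. Cells with compound receive 40 pM IL-6 for 5 h. Values are normalised to AC90 stimulation and AC90 JAK-inhibitor controls.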

[3] = target: Glucocorticoid receptor (Homo sapiens) (UniProt P04150); experiment: GR-GFP Redistribution (AID 450;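 active = compounds whose dose series gives a full or clear partial fitted curve of increased nuclear translocation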; also: potency is read from the fitted curve at half-maximal effect)
[4] = target: Glucocorticoid receptor (Homo sapiens) (UniProt P04150); experiment: GR-EFC Redistribution (AID 451; calls by dose curve; also: potency is read from the fitted curve at half-maximal effect); details: CHO-K1 GR-EFC translocation, beta-gal luminescence, 2 h
Procedure, shortened: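 CHO-K1 cells expressing nuclear EA and GR-ED fragments of b-gal; compounds titrated up to 46 uM final, 2 h at 37 C. GR nuclear translocation read as complemented b-gal luminescence after 1 h RT detection.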

[5] = target: 3',5'-cyclic-AMP phosphodiesterase 4B (Homo sapiens) (UniProt Q07343); experiment: qHTS Assay for Inhibitors of PDE-IV (AID 607; active = well fitted activation curve with a large enough effect in the main read-out, with a control signal flat, not every such curve was filed as active; also: % of control where 0% means no effect)
Procedure, shortened: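 Cell-based read-out of cAMP via a modified cyclic nucleotide-gated channel and membrane potential dye (535/590 nm) in HEK293 cells expressing PDE4 endogenously. Compounds tested up to 22.9 uM final; 100 uM RO 20-1724 reference.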

[6] = target: Guanine nucleotide-binding protein G(i) subunit alpha-1 (Homo sapiens) (UniProt P63096); experiment: qHTS Assay for Inhibitors of RGS12 GoLoco Motif Activity (Green Fluorophore) (AID 879; active = well fitted curve in the direction sought with a large enough effect; an effect the other way counts as inactive or inconclusive;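 also: 0% = labeled peptide with Gαi1 and full inhibition = labeled peptide alone without protein; negative values mean loss of peptide binding seen as reduced polarization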)
Procedure, shortened: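 A drop in FITC polarization marked displacement of the FITC-tagged RGS12 GoLoco peptide (10 nM) from Gαi1 (50 nM). Compounds were incubated 10 min at room temperature in Tris pH 7.5 buffer containing 150 mM NaCl, 0.1 mM GDP and 0.05% NP40; unlabeled peptide titration served as control.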

[7] = qHTS Assay for Identification of Small Molecule Antagonists for NFkB Signaling Pathway (AID 895; active = well fitted inhibition curve with a large enough effect in the signal ratio, with a control signal flat, not every such curve was filed as active; the % refers to the signal ratio; also: potency is read from the fitted curve at half-maximal effect)
Procedure, shortened: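 ME-180 NFkB-bla cells (beta-lactamase under NFkB response element), plated overnight, treated with compound then 10 pM TNF alpha (about EC50) for 5 hrs at 37 C. LiveBLAzer FRET read at 460/530 nm emission, 405 nm excitation.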

[8] = qHTS Assay for Identification of Small Molecule Agonists for Thrombopoietin (TPO) Signaling Pathway (AID 917; active = well fitted curve in the direction sought with a large enough effect; an effect the other way counts as inactive or inconclusive; also: % is scaled to controls: 0 for no effect and ±100 for the full control effect)
Procedure, shortened: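 Human TPO receptor–transfected Ba/F3 cells (murine, IL-3-dependent) in IL-3-deficient medium; compounds plus TPO at EC50, 26 pM final; 24 hrs, 37 C; GpIIb-luciferase luminescence after 10 min RT detection.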

[9] = target: Muscarinic acetylcholine receptor M1 (Rattus norvegicus) (UniProt P08482); experiment: qHTS Assay for Antagonists of Acetylcholine Muscarinic M1 Receptor: Kinetic Measurement of Intracellular Calcium Response (AID 943; active = well fitted curve in the direction sought with a large enough effect; an effect the other way counts as inactive or inconclusive;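 also: Fluo-4 calcium signal as peak divided by basal fluorescence over 4 min; nearly all actives have a fitted effect of over 75% in size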)
Procedure, shortened: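 Quantitative HTS in CHO-M1 (rat receptor) cells: 10 min compound exposure ahead of 100 nM carbachol, Fluo-4 fluorescence followed 4 min, value expressed as peak-to-basal ratio.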

[10] = target: Muscarinic acetylcholine receptor M1 (Rattus norvegicus) (UniProt P08482); experiment: qHTS Assay for Antagonists of Acetylcholine Muscarinic M1 Receptor: Measurement of IP-One Response (AID 944; active = well fitted curve in the direction sought with a large enough effect; an effect the other way counts as inactive or inconclusive; also: nearly all actives have a fitted effect of over 75% in size)
Procedure, shortened: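 Antagonism was measured as loss of carbachol-driven (EC80) IP1 accumulation in CHO cells carrying rat M1, using a homogeneous IP-One TR-FRET kit read at 620 and 665 nm.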

[11] = target: Pyruvate kinase (Leishmania mexicana) (UniProt Q27686); experiment: qHTS Validation Assay for Inhibitors of Leishmania Mexicana Pyruvate Kinase (AID 945; active = well fitted curve in the direction sought with a large enough effect; an effect the other way counts as inactive or inconclusive;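 also: 0% = DMSO only neutral control wells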)
Procedure, shortened: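 Purified LmPYK (E451W mutant, 0.2 nM) was incubated 1 h at room temperature with 0.5 mM PEP and 0.1 mM ADP in 50 mM imidazole pH 7.2, 50 mM KCl, 7 mM MgCl2; ATP formed was read by PKLight luminescence, normalized to DMSO wells.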

[12] = target: Pyruvate kinase PKM (Homo sapiens) (UniProt P14618); experiment: qHTS Assay for Activators of Human Muscle Pyruvate Kinase (AID 954; active = well fitted curve in the direction sought with a large enough effect, not every such curve was filed as active;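 also: 0% = uninhibited enzyme and -100% = no enzyme or full thiadiazolimine inhibition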)
Procedure, shortened: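 ATP production by PKM2 detected via luciferase luminescence after 1 h room-temperature reaction (0.1 nM enzyme, PEP at Km 0.5 mM, ADP 0.1 mM, pH 7.2 imidazole buffer). Inhibition scaled to no-enzyme control; activation referenced to 0.3 nM enzyme wells.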

[13] = target: Alpha-galactosidase A (Homo sapiens) (UniProt P06280); experiment: Counterscreen for Glucocerebrosidase Inhibitors: qHTS Assay for Human alpha-Galactosidase at pH 4.5 (AID 992; active = well fitted curve in the direction sought with a large enough effect; an effect the other way counts as inactive or inconclusive; also: 0% is about no effect)
Procedure, shortened: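 Fluorogenic 1536-well qHTS at pH 4.5 (citrate, Tween-20): 2 nM enzyme, 80 uM 4-MU-alpha-galactoside, 20 min room temperature, NaOH/glycine stop. Titration 0.7 nM to 77 uM, data normalized to no-enzyme and full-activity controls, Hill-fitted AC50.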

[14] = target: alpha-glucosidase (Oryza sativa, rice) (UniProt Q653V4); experiment: Counterscreen for Glucocerebrosidase Inhibitors: qHTS Assay for Rice alpha-Glucosidase at pH 5.0 (AID 997; active = well fitted curve in the direction sought with a large enough effect; an effect the other way counts as inactive or inconclusive;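 also: 0% = full activity with enzyme and -100% = basal without enzyme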)
Procedure, shortened: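 Endpoint fluorogenic assay at pH 5.0: compounds (0.7 nM to 77 uM) titrated against 4 nM rice enzyme and 400 uM 4-MU-alpha-glucoside for 20 min at room temperature; NaOH/glycine stop, read ex 365/em 440 nm, Hill-fitted AC50.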

Sequence of Glucocorticoid receptor (Homo sapiens) (P04150 whole entry, looked up, the tested form may be a part): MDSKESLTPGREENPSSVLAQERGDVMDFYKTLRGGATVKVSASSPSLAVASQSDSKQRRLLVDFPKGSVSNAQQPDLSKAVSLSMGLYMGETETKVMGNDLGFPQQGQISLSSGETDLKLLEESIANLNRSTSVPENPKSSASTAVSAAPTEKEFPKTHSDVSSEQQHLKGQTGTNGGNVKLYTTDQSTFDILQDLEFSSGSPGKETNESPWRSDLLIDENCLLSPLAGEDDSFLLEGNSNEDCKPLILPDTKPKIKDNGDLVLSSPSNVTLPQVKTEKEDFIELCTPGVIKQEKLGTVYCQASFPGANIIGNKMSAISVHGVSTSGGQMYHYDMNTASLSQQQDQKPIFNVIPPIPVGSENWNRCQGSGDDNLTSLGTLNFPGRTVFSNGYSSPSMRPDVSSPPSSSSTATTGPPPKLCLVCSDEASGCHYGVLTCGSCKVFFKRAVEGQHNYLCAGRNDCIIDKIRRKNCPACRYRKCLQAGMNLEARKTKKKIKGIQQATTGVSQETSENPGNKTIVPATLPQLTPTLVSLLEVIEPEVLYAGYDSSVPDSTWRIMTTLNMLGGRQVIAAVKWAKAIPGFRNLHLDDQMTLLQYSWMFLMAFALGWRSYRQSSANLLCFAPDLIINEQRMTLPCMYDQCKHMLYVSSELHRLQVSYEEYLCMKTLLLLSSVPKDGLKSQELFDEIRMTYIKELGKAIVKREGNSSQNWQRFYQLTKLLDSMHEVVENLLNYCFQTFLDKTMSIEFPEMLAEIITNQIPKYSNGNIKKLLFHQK
Sequence of Muscarinic acetylcholine receptor M1 (Rattus norvegicus) (P08482 whole entry, looked up): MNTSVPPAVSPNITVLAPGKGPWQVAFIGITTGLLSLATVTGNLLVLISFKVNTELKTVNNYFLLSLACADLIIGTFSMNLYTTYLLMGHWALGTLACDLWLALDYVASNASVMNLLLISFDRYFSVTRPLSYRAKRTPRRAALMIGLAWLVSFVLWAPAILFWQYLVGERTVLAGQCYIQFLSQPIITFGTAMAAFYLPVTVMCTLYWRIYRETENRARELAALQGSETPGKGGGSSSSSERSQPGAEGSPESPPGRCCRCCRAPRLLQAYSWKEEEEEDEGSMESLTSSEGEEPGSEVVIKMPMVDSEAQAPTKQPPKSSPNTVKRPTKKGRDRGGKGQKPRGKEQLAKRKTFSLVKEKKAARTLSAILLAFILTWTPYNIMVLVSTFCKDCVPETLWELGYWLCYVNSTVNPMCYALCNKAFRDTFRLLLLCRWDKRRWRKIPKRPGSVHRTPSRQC
Sequence of 3',5'-cyclic-AMP phosphodiesterase 4B (Homo sapiens) (Q07343 whole entry, looked up): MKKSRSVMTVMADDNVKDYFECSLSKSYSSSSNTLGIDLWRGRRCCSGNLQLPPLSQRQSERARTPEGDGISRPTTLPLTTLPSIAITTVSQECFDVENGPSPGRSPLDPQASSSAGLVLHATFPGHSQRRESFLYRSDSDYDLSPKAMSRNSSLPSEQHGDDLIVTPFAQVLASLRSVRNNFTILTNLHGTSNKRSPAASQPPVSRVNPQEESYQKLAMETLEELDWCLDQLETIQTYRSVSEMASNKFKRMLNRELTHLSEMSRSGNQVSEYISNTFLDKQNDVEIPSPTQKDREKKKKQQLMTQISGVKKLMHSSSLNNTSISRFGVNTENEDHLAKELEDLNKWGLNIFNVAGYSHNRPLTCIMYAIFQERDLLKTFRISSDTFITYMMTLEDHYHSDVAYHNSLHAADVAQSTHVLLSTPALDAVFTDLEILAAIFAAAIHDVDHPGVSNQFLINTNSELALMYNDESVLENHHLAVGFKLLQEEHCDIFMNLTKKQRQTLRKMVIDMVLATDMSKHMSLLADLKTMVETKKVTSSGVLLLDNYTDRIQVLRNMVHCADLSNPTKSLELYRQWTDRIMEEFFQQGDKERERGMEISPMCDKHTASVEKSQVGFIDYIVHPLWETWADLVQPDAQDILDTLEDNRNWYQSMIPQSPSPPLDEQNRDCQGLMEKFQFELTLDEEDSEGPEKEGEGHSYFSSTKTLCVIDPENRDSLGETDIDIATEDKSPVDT
Sequence of Pyruvate kinase (Leishmania mexicana) (Q27686 2-499 E452W): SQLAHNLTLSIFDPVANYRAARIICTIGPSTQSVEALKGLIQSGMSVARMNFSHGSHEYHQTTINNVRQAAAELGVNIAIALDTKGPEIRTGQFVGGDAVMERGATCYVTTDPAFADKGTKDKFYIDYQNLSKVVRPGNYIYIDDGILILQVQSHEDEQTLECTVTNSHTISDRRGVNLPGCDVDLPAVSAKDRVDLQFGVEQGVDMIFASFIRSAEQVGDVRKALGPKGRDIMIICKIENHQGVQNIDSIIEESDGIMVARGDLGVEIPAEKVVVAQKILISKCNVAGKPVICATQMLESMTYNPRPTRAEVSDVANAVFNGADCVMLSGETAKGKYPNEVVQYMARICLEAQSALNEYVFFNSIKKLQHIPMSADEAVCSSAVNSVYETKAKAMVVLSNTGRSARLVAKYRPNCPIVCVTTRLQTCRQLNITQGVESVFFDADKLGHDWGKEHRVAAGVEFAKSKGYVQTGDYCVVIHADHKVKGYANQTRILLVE
Sequence of Guanine nucleotide-binding protein G(i) subunit alpha-1 (Homo sapiens) (P63096 whole entry, looked up): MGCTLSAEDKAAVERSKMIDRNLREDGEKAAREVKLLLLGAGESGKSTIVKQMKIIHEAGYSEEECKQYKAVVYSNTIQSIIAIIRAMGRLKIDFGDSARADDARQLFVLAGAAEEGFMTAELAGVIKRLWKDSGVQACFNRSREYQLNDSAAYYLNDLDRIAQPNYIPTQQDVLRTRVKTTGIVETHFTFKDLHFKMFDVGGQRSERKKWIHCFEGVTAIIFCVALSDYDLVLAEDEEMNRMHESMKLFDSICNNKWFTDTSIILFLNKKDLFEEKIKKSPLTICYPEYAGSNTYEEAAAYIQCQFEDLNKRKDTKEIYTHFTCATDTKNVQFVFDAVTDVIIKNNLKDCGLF
Sequence of Pyruvate kinase PKM (Homo sapiens) (P14618 whole entry, looked up): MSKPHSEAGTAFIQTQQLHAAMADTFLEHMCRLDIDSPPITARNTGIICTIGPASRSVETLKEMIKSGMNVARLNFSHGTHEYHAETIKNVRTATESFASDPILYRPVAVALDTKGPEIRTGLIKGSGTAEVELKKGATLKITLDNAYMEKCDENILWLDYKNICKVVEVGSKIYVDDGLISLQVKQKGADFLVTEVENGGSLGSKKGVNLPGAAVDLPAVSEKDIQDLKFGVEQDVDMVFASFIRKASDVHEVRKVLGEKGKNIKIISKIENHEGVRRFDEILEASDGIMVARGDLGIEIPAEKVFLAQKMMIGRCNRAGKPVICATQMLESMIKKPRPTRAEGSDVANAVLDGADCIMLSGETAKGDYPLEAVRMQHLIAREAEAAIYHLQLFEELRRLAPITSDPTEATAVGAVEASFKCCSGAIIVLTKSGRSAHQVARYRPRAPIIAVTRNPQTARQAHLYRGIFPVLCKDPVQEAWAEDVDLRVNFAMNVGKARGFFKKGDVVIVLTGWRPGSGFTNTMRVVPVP
Sequence of Alpha-galactosidase A (Homo sapiens) (P06280 whole entry, looked up): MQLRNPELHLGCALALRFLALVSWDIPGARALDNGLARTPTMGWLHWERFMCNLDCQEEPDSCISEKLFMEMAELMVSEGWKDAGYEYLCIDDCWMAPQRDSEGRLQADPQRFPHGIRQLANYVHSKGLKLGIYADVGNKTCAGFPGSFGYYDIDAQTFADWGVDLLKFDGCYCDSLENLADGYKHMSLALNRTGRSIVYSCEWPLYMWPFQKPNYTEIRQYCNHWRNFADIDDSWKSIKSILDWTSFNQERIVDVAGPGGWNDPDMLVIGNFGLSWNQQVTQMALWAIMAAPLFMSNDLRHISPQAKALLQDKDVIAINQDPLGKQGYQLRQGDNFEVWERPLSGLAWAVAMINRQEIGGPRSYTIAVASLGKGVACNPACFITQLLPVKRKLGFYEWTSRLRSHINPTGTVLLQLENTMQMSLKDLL

CCOc1ccc(CC2CC(=O)NC2=O)cc1 (stereo not given)
inactive: activity change, negative = inhibition [1] -5.51% | activity, negative = inhibition [2] -1.04% | Potency [3] > 20.6 µM

COc1ccccc1Nc1ncc(-c2cccs2)s1
inactive: activity change, negative = inhibition [1] 11.7% | activity, negative = inhibition [2] -4.45% | Potency [3] > 20.6 µM

COc1cccc(-c2nnc3sc(-c4ccccc4)nn23)c1
inactive: activity change, negative = inhibition [1] -8.12% | activity, negative = inhibition [2] -8.55% | Potency [3] > 20.6 µM

CCCCC(=O)c1c(C)cc(C)[nH]c1=O
inactive: activity change, negative = inhibition [1] 4.24% | activity, negative = inhibition [2] 1.99% | Potency [3] > 20.6 µM

Cc1ccc(C(=O)CSC2=C(C#N)C(c3ccco3)C3=C(CCCC3=O)N2)cc1 (stereo not given)
inactive: activity change, negative = inhibition [1] -8.28% | activity, negative = inhibition [2] -22.5% | Potency [3] > 20.6 µM

COCCNc1cc(C)c(C#N)c2nc3ccccc3n12
inactive: activity change, negative = inhibition [1] 12.9% | activity, negative = inhibition [2] 4.06% | Potency [3] > 20.6 µM

COc1ccc(C2/C(=C(/O)c3ccc(OC(C)C)cc3)C(=O)C(=O)N2CCCN2CCOCC2)cc1 (stereo not given)
inactive: activity change, negative = inhibition [1] -1.06% | activity, negative = inhibition [2] -10.9% | Potency [3] > 20.6 µM

Cc1cc(N/C=C/C(=O)c2cccc3ccccc23)no1
inactive: activity change, negative = inhibition [1] -3.82% | activity, negative = inhibition [2] -10.2% | Potency [3] > 20.6 µM

Nc1ncnc2c1ncn2[C@@H]1O[C@@H](CO)[C@H](O)[C@@H]1O
inactive: Potency [4] > 46 µM | Potency [5] | outcome [6] | Potency [8] | Potency [9] | Potency [10] | Potency [11] | outcome [12] | outcome [13] | outcome [14]
active: Potency [7] 4.47 µM
